# Molecular target: Calmodulin-1 (Homo sapiens) (UniProt P0DP23)
# Test: CALM1 binders on microarrays, EGTA buffer, profiling panel, biochemical, small-molecule microarray, Cy5-labelled CALM1 (AID 1111);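 further: labelled calmodulin applied in Tris saline Tween buffer holding calcium plus EGTA and DTT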
# Details: Cy5-CALM1 binding fluorescence, higher = more signal
row,Compound,composite z-score
1,CO[C@H]1O[C@H](CO)[C@@H](OC(=O)CCc2ccccc2)[C@@H]2OC(=O)[C@H](Cc3cccc(Br)c3)C/C=C/C[C@@H](Cc3cccc(Br)c3)C(=O)O[C@@H]12,-0.638
2,Cc1ccc(S[C@]2(C(=O)NCCCN(C)C)CC(=O)N(C3CCCCC3)[C@@H]2c2ccc(CO)cc2I)cc1,-0.454
3,COc1cccc([C@H]2N[C@H](C(=O)O)CC[C@@H]2C)c1,0.0938
4,O=C1O[C@H](c2ccccc2)[C@H](c2ccccc2)N2[C@H]1[C@@H](C(=O)NC[C@H](O)c1ccccc1)[C@]1(C(=O)Nc3ccc(C#CC4(O)CCCCCC4)cc31)[C@H]2c1ccc(OCCO)cc1,0.67
5,CCCC[C@@H]1C[C@H]1[C@@H](NC(=O)c1cccs1)c1ccc(Cl)cc1,0.27
6,Cc1ccc(N2C(=O)c3ccccc3[C@@H](C(=O)NCC(F)(F)F)[C@@H]2c2ccc(CO)cc2)nc1,-1.65
7,COCCOC(=O)N1C(=O)[C@@]2(c3cc(C#CCNC(N)=O)ccc31)[C@H](c1ccc(OCCO)cc1)N1[C@H](c3ccccc3)[C@H](c3ccccc3)OC(=O)[C@H]1[C@@H]2C(=O)Nc1nc2ccccc2s1,0.669
8,O=C1c2ccccc2[C@](Cc2ccccc2I)(C(=O)O)[C@H](c2ccc(CO)cc2)N1C1CCCCC1,1.61

# Molecular target: Calmodulin-1 (Homo sapiens) (UniProt P0DP23)
# Test: calcium-bound CALM1 binders on microarrays, profiling panel, artefact control for SMM control-protein annotation, biochemical, small-molecule microarray, Cy5-labelled CALM1, plus calcium (AID 1112);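 further: score merges spot fluorescence with signal to noise from triplicate slides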
# Details: Cy5-CALM1 binding fluorescence, higher = more signal
row,Compound,composite z-score
1,Cc1ccc(S[C@]2(C(=O)NC(C)C)CC(=O)N(C3Cc4ccccc4C3)[C@@H]2c2ccc(CO)cc2)cc1,-0.603
2,[N-]=[N+]=NCc1ccccc1C[C@]1(C(N)=O)N=C(c2ccc(OCCCO)cc2)O[C@H]1c1ccccc1CN=[N+]=[N-],1.12
3,C[N+](C)(C)CCCC[C@@H]1NC(=O)[C@H]2C[C@@H](C(=O)NCc3ccc(F)cc3)[C@@H](c3cccc(OCCO)c3)N2C1=O,0.869
4,C=CCC(OC(C)=O)[C@@H]1[C@@H](N(Cc2ccc(-c3ccccc3)cc2)C(=O)c2ccc(-c3ccccc3)cc2)c2cc(OCCCO)ccc2N1C(=O)Cc1ccc(OC)cc1 (some centres undefined),0.229
5,CO[C@@H]1COC(=O)CC=C[C@@H](C)[C@H](OC)COC(=O)CC=C[C@H]1C,-1.49
6,O=C(NCc1ccccc1)[C@@]1(CCS(=O)(=O)c2ccccc2)COC(c2ccc(OCCCO)cc2)=N1,1.11
7,C=C(CCCC)/C(=C/C[C@@H](OC(=O)c1ccncc1)c1cccc(OCCO)c1)c1cc(C(=O)OC)ccc1OC,-0.732
8,CC(C)[Si]1(C(C)C)OCc2cc(C3CC3)nc(-c3ccccc3)c21,-0.183
9,C=CCOC(=O)[C@@H]1[C@H]2C(=O)O[C@H](c3ccccc3)[C@H](c3ccccc3)N2[C@H](c2ccc(OCCOC(=O)[C@H]3C[C@H]4C(=O)N[C@@H](CCCCNC(C)=O)C(=O)N4[C@H]3c3ccc(O)cc3)cc2)[C@@]12C(=O)Nc1ccc(I)cc12,0.232
10,CC(C)N1CC=CC23O[C@@H]4/C=C\CCCOC(=O)C4[C@H]2C(=O)N(CCCCCO)[C@@H]3C1=O (some centres undefined),-0.226
11,O=C1O[C@@H](c2ccccc2)[C@@H](c2ccccc2)N2[C@@H](c3ccc(OCCO)cc3)[C@]3(C(=O)Nc4ccc(C#CCCO)cc43)[C@@H](C(=O)N3CCN(c4ncccn4)CC3)[C@H]12,0.073
12,COC(=O)[C@@]1(Cc2ccc(OC)cc2)[C@H]2c3cc(C(=O)N(C)C)n(CCc4ccc(OC)c(Br)c4)c3C[C@H]2CN1C(=O)c1ccccc1,1.54
13,CSCC[C@@H]1NC(=O)CC=C[C@@H](C)COC(=O)[C@H](CCSC)NC(=O)CC=C[C@@H](C)COC1=O,-0.58
14,CO[C@@H]1COC(=O)CC=C[C@H](C)COC(=O)[C@H](Cc2ccccc2)NC(=O)CC=C[C@H]1C,-2.38
15,CC(C)(C)OC(=O)CC[C@]1(C(=O)NCCN2CCOCC2)N=C(c2ccc(OCCCO)cc2)O[C@H]1c1ccccc1CN=[N+]=[N-],0.608
16,CO[C@H]1O[C@H](CO)[C@@H](OC(=O)Nc2ccc3c(c2)OCO3)[C@H](OC(=O)Nc2ccccc2)[C@@H]1OC(=O)Nc1ccccc1,-0.677
17,CCc1cccc(NC(=O)O[C@H]2[C@H](OC(=O)Nc3ccccc3)[C@@H](OC(=O)Nc3ccccc3)[C@@H](OC)O[C@@H]2CO)c1,-0.291
18,CC(C)(C)OC(=O)CC[C@@]1(C(=O)NCc2ccccc2)N=C(c2ccc(OCCCO)cc2)O[C@@H]1c1ccccc1,1.26

row,Compound,composite z-score
1,C=CCNC(=O)[C@H]1[C@@H]2C(=O)O[C@@H](c3ccccc3)[C@@H](c3ccccc3)N2[C@@H](c2ccccc2OCCO)[C@]12C(=O)N(C(=O)OCCOC)c1ccc(C#CCNC(N)=O)cc12,0.559
2,CC(=O)NCCCC[C@@H]1NC(=O)[C@@H]2C[C@H](C(=O)NCCCCCCN(C)C)[C@H](c3ccc(O)cc3)N2C1=O,-1.14
3,CCCC=C(CCC)[C@@H](NC(=O)c1ccccc1)c1ccccc1,1.09
4,C=CCC(OC(C)=O)[C@@H]1[C@@H](N(Cc2ccc(-c3cccc(C(F)(F)F)c3)o2)C(=O)Cc2ccc(F)cc2)c2cc(OCCCO)ccc2N1C(=O)c1ccc(-c2ccccc2)cc1 (some centres undefined),0.671
5,CO[C@H]1COC(=O)[C@@H](C)NC(=O)CC=C[C@@H](C)[C@H](OC)COC(=O)CC=C[C@@H]1C,-2.99
6,COc1ccc([Si](C)(C)[C@H]2[C@H](CCO)O[C@@]3(C(=O)N(Cc4ccccc4)c4ccc(N5C(=O)c6cccc7cccc5c67)cc43)[C@@H]2C)cc1,0.906
7,O=C/C=C/c1ccc(/C=C/c2ccccc2)cc1,-0.584
8,O=C(CS)NCCCCCNC(=O)[C@H]1C[C@H]2C(=O)N3CCC[C@H]3C(=O)N2[C@H]1c1ccc(O)cc1,1.22
9,CO[C@H]1COC(=O)[C@H](C)NC(=O)CC=C[C@@H](C)[C@H](NS(=O)(=O)c2ccc(C)cc2)COC(=O)CC=C[C@@H]1C,-1.46
10,O=C1C[C@@](C(=O)NC2CC2)(c2ccc([N+](=O)[O-])cc2)[C@@H](c2ccc(CO)cc2I)N1CC12CC3CC(CC(C3)C1)C2,-0.151
11,CO[C@H]1O[C@H](CO)[C@@H](OC(=O)CCc2ccccc2)[C@@H]2OC(=O)[C@H](Cc3cccc(Br)c3)C/C=C/C[C@@H](Cc3cccc(Br)c3)C(=O)O[C@@H]12,-0.282
12,Cc1ccc(S[C@]2(C(=O)NCCCN(C)C)CC(=O)N(C3CCCCC3)[C@@H]2c2ccc(CO)cc2I)cc1,0.49
13,COc1cccc([C@H]2N[C@H](C(=O)O)CC[C@@H]2C)c1,0.334
14,O=C1O[C@H](c2ccccc2)[C@H](c2ccccc2)N2[C@H]1[C@@H](C(=O)NC[C@H](O)c1ccccc1)[C@]1(C(=O)Nc3ccc(C#CC4(O)CCCCCC4)cc31)[C@H]2c1ccc(OCCO)cc1,0.623
15,CCCC[C@@H]1C[C@H]1[C@@H](NC(=O)c1cccs1)c1ccc(Cl)cc1,0.696
16,Cc1ccc(N2C(=O)c3ccccc3[C@@H](C(=O)NCC(F)(F)F)[C@@H]2c2ccc(CO)cc2)nc1,-0.526
17,COCCOC(=O)N1C(=O)[C@@]2(c3cc(C#CCNC(N)=O)ccc31)[C@H](c1ccc(OCCO)cc1)N1[C@H](c3ccccc3)[C@H](c3ccccc3)OC(=O)[C@H]1[C@@H]2C(=O)Nc1nc2ccccc2s1,0.701
18,O=C1c2ccccc2[C@](Cc2ccccc2I)(C(=O)O)[C@H](c2ccc(CO)cc2)N1C1CCCCC1,0.487
